From PubChem BioAssay (Tox21)
Inconclusive results are not listed. The source made the active and inactive calls. Calls come from the whole dose curve; as a rule, active = well fitted cell-killing curve with a large enough effect in the repeat runs; inconclusive = weak or mixed curves, or effect the other way; inactive = flat fitted curve, though single readings scatter.

Assay: qHTS assay to identify small molecule agonists of the estrogen receptor beta (ER-beta) signaling pathway - cell viability counter screen (AID 1259380); note: nearly all actives have a fitted effect of over 30% in size
Details: ER-beta-bla HEK293T viability, CellTiter-Glo luminescence, 16 h; series mostly up to 92.4 µM
Description: National Center for Advancing Translational Sciences [NCATS]
NIH Chemical Genomics Center [NCGC]
U.S. Environmental Protection Agency [EPA]
National Institutes of Environmental Health Sciences [NIEHS]
National Toxicology Program [NTP]
U.S. Food and Drug Administration [FDA]
Estrogen receptor (ER), a nuclear hormone receptor, plays an important role in development, metabolic homeostasis and reproduction. Two subtypes of ER, ER-alpha and ER-beta, have similar expression patterns with some uniqueness in both types. Endocrine disrupting chemicals (EDCs) and their interactions with steroid hormone receptors like ER causes disruption of normal endocrine function. To identify the compounds that activate ER signaling, an ER beta-UAS-bla GripTite cell line (Life Technologies, Madison, WI, USA) containing a beta-lactamase reporter gene under the control of an UAS response element was used to screen Tox21 10K compound library. The cytotoxicity of the Tox21 compound library against the ER-beta-bla cell line was tested in parallel by measuring the cell viability using CellTiter-Glo assay in the same wells.
Tox21 Assay Protocol Summary:
ER-beta-UAS-bla HEK293T cells were dispensed at 2,000 cells/5 uL of assay medium containing 2% charcoal stripped FBS per well into black wall/clear-bottom 1536-well plates using a Multidrop Combi (ThermoFisher Scientific, Waltham, MA) dispenser. After the assay plates were incubated at a 37C and 5% CO2 for 6 hr, 23 nL of compounds dissolved in DMSO, positive controls or DMSO only was transferred to the assay plate by a Pintool station (Kalypsys, San Diego, CA). The plates were incubated at 37C and 5% CO2 for 16 hr. Then 1 uL of LiveBLAzerTM B/G FRET substrate was added using a BioRAPTR FRD (Flying Reagent Dispenser, Aurora Discovery, San Diego, CA) and then the plates were incubated at room temperature for 2 hours, and fluorescence intensity was measured by an Envision plate reader (PerkinElmer, Shelton, CT). For cell viability readout that measures cytotoxicity, 4 uL/well of CellTiter-Glo reagent was added into the assay plates using a FRD. After 30 min incubation at room temperature, the luminescence intensity in the plates was measured using a ViewLux (PerkinElmer) plate reader.
% is set by controls: 0 for no effect and ±100 for the full control effect.

| Structure (SMILES) | outcome | activity change, negative = cytotoxicity |
| --- | --- | --- |
| CC(=O)N1CCN(c2ccc(O)cc2)CC1 | inactive | – |
| COc1ccc(OC)c(NC(=O)CC(C)=O)c1 | inactive | – |
| CCC1Nc2cc(Cl)c(S(N)(=O)=O)cc2S(=O)(=O)N1 (stereo not given) | inactive | – |
| COc1ccc(NS(=O)(=O)c2ccc(N)cc2)nn1 | inactive | – |
| CCOC(=O)CC(CC(=O)OCC)(OC(C)=O)C(=O)OCC | inactive | – |
| O=C(COCCOCCOCC(=O)Nc1c(I)cc(I)c(C(=O)O)c1I)Nc1c(I)cc(I)c(C(=O)O)c1I | inactive | – |
| Cc1c(C(C)C)c(=O)n(-c2ccccc2)n1C | inactive | – |
| COC(=O)CCC(=O)O | inactive | – |
| O=S(=O)(O)SSS(=O)(=O)O | inactive | – |
| C[C@H](CCC(=O)O)[C@H]1CC[C@H]2[C@@H]3[C@H](O)C[C@@H]4C[C@H](O)CC[C@]4(C)[C@H]3C[C@H](O)[C@]12C | inactive | – |
| O=C1NC2NC(=O)NC2N1 (stereo not given) | inactive | – |
| C=CC(C)(O)CC/C=C(\C)CC (stereo not given) | inactive | – |
| CCOC(=O)CC#N | inactive | – |
| CC(C)COC(=O)CC(C(=O)OCC(C)C)S(=O)(=O)O (stereo not given) | inactive | – |
| CC1=NN(c2ccc(S(=O)(=O)O)cc2)C(=O)C1N=Nc1ccccc1 (stereo not given) | inactive | – |
| CCCCCCCCCCCCCC(=O)OC | inactive | – |
| CCN(CCO)c1cccc(C)c1 | inactive | – |
| CO[Si](CCCS)(OC)OC | inactive | – |
| CCCCCCCCCCCCC | inactive | – |
| C[C@H](CCC(=O)NCC(=O)O)[C@H]1CC[C@H]2[C@@H]3[C@H](O)C[C@@H]4C[C@H](O)CC[C@]4(C)[C@H]3C[C@H](O)[C@]12C | inactive | – |

| Structure (SMILES) | outcome | activity change, negative = cytotoxicity |
| --- | --- | --- |
| O=C(Oc1ccccc1C(=O)O)c1ccccc1O | inactive | – |
| BrC/C=C/CBr | – | 4.89% [at 19 µM] (inactive) |
| C[C@@H]1C[C@H]2[C@@H]3C[C@H](F)C4=CC(=O)C=C[C@]4(C)[C@@]3(F)[C@@H](O)C[C@]2(C)[C@@]1(O)C(=O)CO | inactive | – |
| c1ccccc1 | inactive | – |
| CC(C)C(=O)c1ccccc1 | inactive | – |
| Cc1nc([N+](=O)[O-])cn1-c1ccc([N+](=O)[O-])cc1 | inactive | – |
| O=C(O)c1ccccc1C(=O)Nc1ccc(S(=O)(=O)Nc2nccs2)cc1 | inactive | – |
| Cc1cccc(Nc2ccncc2S(=O)(=O)NC(=O)NC(C)C)c1 | inactive | – |
| C[Si]1(C)N[Si](C)(C)N[Si](C)(C)N1 | inactive | – |
| OCCCCCCCl | inactive | – |
| CCCCC(CC)CNC(=O)CC(C)OC(=O)CCC(=O)O (stereo not given) | inactive | – |
| COc1ccc(/C=N/NC(=O)c2ccncc2)cc1OC | inactive | – |
| CCCCC(CC)COC(=O)c1ccccc1 (stereo not given) | inactive | – |
| OC[C@@H](O)[C@H](O)[C@@H](O)[C@@H](O)CO | inactive | – |
| COCC(=O)Nc1c(I)c(C(=O)NCC(O)CO)c(I)c(C(=O)N(C)CC(O)CO)c1I (stereo not given) | inactive | – |
| CNC(=O)C(c1ccccc1)c1ccccc1 | inactive | – |
| Nc1ccc(S(=O)(=O)NC(=O)c2ccccc2)cc1 | inactive | – |
| CCC1COC(=O)O1 (stereo not given) | inactive | – |
| CCNC(=O)/C=C/c1cccc(Br)c1 | inactive | – |
| O=C1OC(=O)c2cc(Oc3ccc4c(c3)C(=O)OC4=O)ccc21 | inactive | – |
